# Measured values taken from the supplement of paper PMC10723795.
# ± gives the standard deviation of the averaged measurements.
# Test system: CHON-002
# Experiment: nucleolar normality score relative to DMSO (fraction of DMSO control); RPE1 is a non-cancer human cell line; higher = more normal nucleoli (less nucleolar stress)
# Protocol: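 Selected screen hits were validated in hTERT lines (BJ5TA, CHON-002, RPE1) and cancer lines (DLD1, HCT116). Cells were immunostained for nucleolin and UBF and the nucleolar normality score was measured per field of view, with 4 fields per drug. Scores are normalized to each cell line's own DMSO control. Dose and time are not stated for this panel.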
row,Structure (SMILES),nucleolar normality score
1,CC[C@@]1(O)C(=O)OCc2c1cc1n(c2=O)Cc2cc3ccccc3nc2-1 [Camptothecin],0.38 ± 0.047
